PLC-gamma1 inh = blocks human PLC-gamma1 enzyme activity. P19174. purified PLC-gamma1, fluorogenic substrate, fluorescence. inhibition, % at 12.2 µM. 370,000 compounds, 0.84% hits
M18AAP inhibitor = PfM18AAP enzyme inhibition | inhibition, % at 7.35 µM | 290,000 compounds, 1.2% hits | recombinant PfM18AAP, H-Glu-NHMec fluorogenic cleavage;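 active means inhibition above the campaign mean inhibition over all tested compounds plus 3 SD, cut at about 28% in these data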;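 further: 0% = plate median of test compound wells and 100% = 2 mM ZnCl2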
NPR2 activator = GC-B (human) receptor activation. HEK293-GC-B cells, CNP EC30, cGMP TR-FRET; 0% at EC30 CNP, 100% saturating CNP. activation, % at 10 µM. 370,000 compounds, 0.11% hits. AID 1920062;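 active means activation at 10 µM reaching about 35% in either raw or pattern-adjusted values, limit read from the data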
GC-A act = GC-A (human) enzyme activation | P16066 | HEK293 GC-A cells, cGMP TR-FRET, EC30 ANP; 0% at EC30 ANP, 100% saturating ANP | activation, % at 10 µM | 370,000 compounds, 0.14% hits | AID 1671463; in the data active means activation above about 40%
Target sequence (P16066 whole entry, looked up): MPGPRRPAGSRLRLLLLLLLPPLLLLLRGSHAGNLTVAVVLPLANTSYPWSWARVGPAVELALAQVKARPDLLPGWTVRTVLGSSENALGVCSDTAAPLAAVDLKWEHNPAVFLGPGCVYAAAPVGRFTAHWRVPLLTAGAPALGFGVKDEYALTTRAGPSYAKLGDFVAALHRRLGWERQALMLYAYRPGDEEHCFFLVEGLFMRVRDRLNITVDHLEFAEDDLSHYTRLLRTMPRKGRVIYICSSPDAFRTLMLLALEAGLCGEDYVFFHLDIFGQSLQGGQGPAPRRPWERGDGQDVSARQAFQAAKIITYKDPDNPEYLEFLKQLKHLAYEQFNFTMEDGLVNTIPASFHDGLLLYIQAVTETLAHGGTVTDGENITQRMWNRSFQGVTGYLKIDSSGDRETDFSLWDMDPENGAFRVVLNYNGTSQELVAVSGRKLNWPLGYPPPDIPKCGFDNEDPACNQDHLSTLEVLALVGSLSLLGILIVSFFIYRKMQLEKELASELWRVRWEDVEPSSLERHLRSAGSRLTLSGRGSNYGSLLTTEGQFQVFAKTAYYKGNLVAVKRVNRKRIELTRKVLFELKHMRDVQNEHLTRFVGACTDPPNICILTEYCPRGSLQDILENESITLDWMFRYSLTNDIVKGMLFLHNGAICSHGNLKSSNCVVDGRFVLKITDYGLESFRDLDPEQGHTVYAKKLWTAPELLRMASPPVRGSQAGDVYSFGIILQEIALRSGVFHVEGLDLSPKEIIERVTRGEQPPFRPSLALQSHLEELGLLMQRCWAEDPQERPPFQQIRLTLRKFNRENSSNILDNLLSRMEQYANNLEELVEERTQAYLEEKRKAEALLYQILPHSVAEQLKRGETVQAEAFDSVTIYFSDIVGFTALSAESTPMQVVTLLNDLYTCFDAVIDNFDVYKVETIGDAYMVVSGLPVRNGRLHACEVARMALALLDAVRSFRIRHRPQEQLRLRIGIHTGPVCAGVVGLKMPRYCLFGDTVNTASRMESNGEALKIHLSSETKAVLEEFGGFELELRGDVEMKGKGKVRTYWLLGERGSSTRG
Rce1 inh = blocks yeast Ras-converting enzyme; Q03530; yeast membranes, quenched prenylated peptide cleavage fluorescence; calls only; 290,000 compounds, 0.27% hits; AID 2563;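 active means fall in fluorescence gain of 50% or more versus controls, with final raw signal at or below 3038400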;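 further: plate controls were neutral control wells for no effect and wells lacking membranes for full effect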
PLCb3 inh = inhibitors of human phospholipase C beta3; inhibition, % at 12.2 µM; AID 720704; Purified PLC-beta3, fluorogenic substrate, fluorescence; Q01970; 370,000 compounds, 0.18% hits; in the data active means inhibition above about 11%;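 further: 0% = median of compound wells on plate and 100% = full blocker control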
PLCgamma1 ctr = counter-screen for PLC-beta3 inhibitors: inhibitors of human PLC-gamma1; shares compounds with PLC-gamma1 inh; purified PLC-gamma1, fluorogenic substrate, fluorescence; inhibition, % at 12.3 µM; 3,300 compounds, 3.1% hits
PLCbeta3 conf = human PLC-beta3 inhibition, confirmation; shares compounds with PLC-gamma1 inh; purified PLC-beta3, fluorogenic substrate fluorescence; inhibition, % at 12.3 µM; 3,300 compounds, 1% hits; in the data active means inhibition above about 11%
An asterisk follows results filed as active; i = inactive; · = not tested or not shown. The list is not random: actives were taken first. Their share in the collection is about 2.2%. Unless noted, no stated cut-off is given here; in the data, active means inhibition above about 9.5%; inactive means the rest.

SMILES | PLC-gamma1 inh | M18AAP inhibitor | NPR2 activator | GC-A act | Rce1 inh | PLCb3 inh | PLCgamma1 ctr | PLCbeta3 conf
O=[N+]([O-])c1cccc(-c2cn3nc(-c4ccccc4)c(-c4ccccc4)nc3n2)c1 | -1 | 6 | -9 | 7 | i | -13 | · | ·
FC(F)(F)c1cc(CO[C@@H]2CCCN[C@@H]2c2ccccc2)cc(C(F)(F)F)c1 | 10* | · | -9 | -15 | · | 9 | -10 | -2
CC(C)N(C(=O)[C@H]1C[C@H](CC(=O)NCCN2CCOCC2)C(=O)N2CCc3c([nH]c4ccc(Cl)cc34)[C@]12C)C(C)C | 9.9* | · | -3 | 4 | · | 3 | -7 | -1
CCCCNc1ncnc2c1cnn2-c1ccc(C)cc1C | 11* | 1 | 5 | 5 | i | 10 | -5 | 0
Cc1nn(-c2ccccc2)c(C)c1NC(=O)c1cccs1 | 12* | -1 | 0 | 6 | i | 2 | -6 | -3
CCCOP(=O)(c1ccc(N(C)C)cc1)C(O)c1ccccc1OC (stereo not drawn) | 10* | 6 | 0 | -4 | i | 5 | -1 | 1
O=C(O)c1cccc2cccc(-c3c4ccc(=O)c(O)c-4oc4c(O)c(O)ccc34)c12 | 39* | · | 48* | -28 | · | -6 | 28* | -6
Cc1ccc(Cc2c(-c3ccc(Cl)cc3)nc3ccc(Cl)cn23)cc1 | -11 | · | 26 | 28 | · | -19 | · | ·
O=c1c2ccccc2sn1-c1ccc(Cl)cc1Cl | 0 | · | 7 | 5 | · | 16* | -6 | 2
Cc1ccc(C(C(=O)NCc2ccco2)N(CCc2ccccc2)C(=O)Cn2nnc3ccccc32)o1 (stereo not drawn) | 4 | 0 | -15 | -10 | · | 11* | -4 | -3
O=C(Cn1cnc2sc(-c3ccccc3)cc2c1=O)NCc1ccccc1 | 9.5* | 7 | -7 | 0 | i | 4 | -37 | -84
COc1ccc(CCN(C(=O)C(F)(F)F)C(C(=O)NC2CCCCC2)c2ccc(C)s2)cc1 (stereo not drawn) | 11* | 2 | -13 | -24 | i | 8 | 1 | -4
CCOc1ccccc1N1CCN(C(=S)NCc2ccccc2)CC1 | 9.7* | -2 | 3 | 3 | i | 4 | -2 | -2
O=C(N/N=C/c1cccc(F)c1)c1c(O)c2c([nH]c1=O)CCCC2 | 6 | 1 | -1 | 9 | i | 12* | -2 | 0
CCOC(=O)Cc1c[nH]c(=S)[nH]c1=O | 11* | 12 | 9 | 5 | i | 2 | -4 | 0
CCC[C@H]1[C@@H](NC(=O)c2cccc(Cl)c2)CC[C@@]23CCCN2C(=O)CCC[C@@H]13 | -2 | · | -21 | -15 | · | 4 | · | ·
N#CCC[C@@H]1CC[C@]2(CCCN(C(=O)c3ccc4ccccc4n3)C2)O1 | 0 | · | -3 | -1 | · | 2 | · | ·
CCCS(=O)(=O)N1CCCC(C(=O)NCCCN(CC)c2cccc(C)c2)C1 (stereo not drawn) | -1 | -3 | 3 | 3 | i | 5 | · | ·
Cc1ccc(C)c2sc(NC(=O)CN3C(=O)CCC3=O)nc12 | 0 | -9 | -3 | 7 | i | -41 | · | ·
COc1ccc(C(=O)NC(=S)NNC(=O)c2ccc(C)cc2)cc1 | 0 | · | 10 | 4 | i | -13 | · | ·
CCCCCCC1CC(CSC(=N)N)OC1=O (stereo not drawn) | 11* | 0 | -2 | 0 | i | 6 | 7 | 0
COC(=O)[C@]12C[C@H](CC(=O)NCc3ccc(C)o3)C(=O)N(Cc3ccc4c(c3)OCO4)C1=C[C@H](C(C)C)O[C@@H]2C1CC1 | 0 | · | -2 | -2 | · | -1 | · | ·
COc1ccccc1CC(NC(C)=O)C(=O)NC1CCN(C(=O)Nc2ccc(F)cc2)CC1 (stereo not drawn) | 11* | 0 | 8 | -7 | i | -9 | -5 | -1
COC(=O)[C@]12C[C@H](CC(=O)N3CCC(c4ccccc4)CC3)C(=O)N(Cc3ccco3)C1=C[C@H](C(C)C)O[C@@H]2C1CC1 | 3 | · | -3 | 0 | · | 2 | · | ·
COc1ccc(Cl)c(OC)c1C(=O)NC(=O)Nc1nc(C)nc(C)n1 | 5 | -3 | -1 | -2 | i | -6 | · | ·
SMILES | PLC-gamma1 inh | M18AAP inhibitor | NPR2 activator | GC-A act | Rce1 inh | PLCb3 inh | PLCgamma1 ctr | PLCbeta3 conf
O=C(NCCc1nc2ccccc2n1CCOc1cc(F)ccc1F)C1CCCCC1 | 11* | · | 1 | 4 | · | 11* | 1 | -17
CCc1nnc(N/N=C\c2ccc(OC(C)=O)c(OC)c2)n1N | 8 | 18 | 2 | -4 | i | 0 | · | ·
Cc1ccc(OCCn2c(CCNC(=O)C3CCCCC3)nc3ccccc32)cc1 | 7 | · | -23 | -18 | · | 9 | · | ·
CN(Cc1ccc2c(c1)CCCN2C)C(=O)[C@@H](Cc1ccccc1)NC(=O)[C@H]1O[C@@H](n2ccc(=O)[nH]c2=O)[C@H](O)[C@@H]1O | -6 | · | 4 | -3 | · | -8 | · | ·
c1ccc2oc(SCc3cn4ccsc4n3)nc2c1 | 9.5* | -29 | 3 | -6 | i | 9 | -1 | -1
CCC(=O)N1CCc2cc(Br)c(S(=O)(=O)NCCCN(C)Cc3ccccc3)cc21 | -1 | · | -7 | 3 | · | 0 | · | ·
COc1ccc(Cl)cc1S(=O)(=O)N(C)CC(=O)NCc1ccccn1 | 9.6* | 5 | 3 | 0 | i | -6 | -1 | 1
Cc1ccccc1SC1CCN(C(=O)C2CCC(=O)N(C3CC3)C2)CC1 (stereo not drawn) | -1 | -1 | 6 | 0 | i | -6 | · | ·
O=S(=O)(CS(=O)(=O)c1ccc(Br)cc1)c1ccc(Br)cc1 | 27* | · | 5 | 1 | · | 0 | 21* | 1
COc1ccc(Br)cc1/C=N/n1c(COc2ccccc2)n[nH]c1=S | 11* | 13 | -3 | -2 | i | -3 | -49 | -43
CC1CCc2c(sc3nc(CSc4nnnn4C)[nH]c(=O)c23)C1 (stereo not drawn) | -1 | 4 | -4 | -1 | i | -11 | · | ·
O=C(Nc1cccc(Cl)c1)Nc1ccccc1C(=O)O | -16 | 13 | 7 | 2 | i | -28 | · | ·
CCOC(=O)c1cc(-c2ccccc2)sc1NC(=O)C(C)Sc1nnc(C)s1 (stereo not drawn) | 2 | -10 | 0 | -3 | i | 0 | · | ·
CC(C)Nc1nc(NC(C)C)nc(N(C)C(N)=O)n1 | 2 | -3 | -2 | -2 | i | -6 | · | ·
COc1cccc(/C=N/Nc2c(Cl)cncc2Cl)c1O | 1 | -3 | -9 | -4 | i | -6 | · | ·
Clc1ccc([C@H]2OC[C@@]3(CNCC4CC4)CS[C@H](c4ccc(Cl)cc4)N23)cc1 | 0 | · | -16 | -26 | · | 0 | · | ·
CCOc1ccc(Cl)cc1S(=O)(=O)N1CCC(C(=O)N2CCCC2)CC1 | -2 | -3 | 2 | 0 | i | -2 | · | ·
O=C(O)c1cccc(NC(=O)c2cc(NC(=O)c3ccccc3)cc(NC(=O)c3ccccc3)c2)c1 | 1 | 4 | -1 | -3 | · | -9 | · | ·
